This note sets out measurements from ChEMBL document CHEMBL1201862, “PubChem BioAssay data set” (2004).

Test systems include DLD-1; HOP-18; KM-20L2; LXFL 529; RXF 631; XF498; DMS-273; SNB-78.
Holding throughout (experiment): NCI tumour cell line growth inhibition, 48 h

Results with a measured potency or affinity are listed apart. These assays gave more results; the selection is not random.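 Method: 48-hour compound exposure of cells in 96-well plates, five concentrations, linear interpolation of endpoints. GI50 is the concentration that inhibits growth by half.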

“[Bis(aminomethyl)pentamethylenesilane]tetrachloropaltinum(IV), CHEMBL2146204”: the GI50 in the assay on DLD-1 is 4.58 µM; with HOP-18 it was 42.6 µM; in the assay with KM-20L2, 3.14 µM; in the assay with LXFL 529, 4.97 µM; in the assay on RXF 631 it was 4.63 µM; in the assay on XF498, 2.86 µM.

Regarding “[Bis(aminomethyl)tetramethylenesilane]tetrachloropaltinum(IV), CHEMBL2146189”, the GI50 amounted to 11.8 µM in the assay with DLD-1; 24.3 µM in the assay with HOP-18; 2.99 µM in the assay with KM-20L2; 12.2 µM in the assay on LXFL 529; 7.26 µM in the assay on RXF 631; 3.56 µM with XF498.

“[Bis(aminomethyl)dimethylsilane]dichloroplatinum (II), CHEMBL2146201”: the GI50 in the assay on DMS-273 was 5.62 µM; in the assay with LXFL 529 it was 44.2 µM; in the assay on RXF 631, more than 100 µM; with SNB-78, 16.7 µM; with XF498, 17.2 µM.

As for “cis-Bis[[(trimethylsilyl)methyl]amino]tetrachloroplatinum(IV), CHEMBL2146191”, the GI50 in the assay on DMS-273 was 12.1 µM; in the assay on LXFL 529 it was 2.15 µM; in the assay with RXF 631 it was 3.41 µM; in the assay on SNB-78, 7.36 µM; with XF498, 11 µM.

Take “mu-(1,7-nanodiamine-N,N')bis-(cis-aminedichloroplatimum (II)), CHEMBL2146215”: the GI50 is 36.2 µM in the assay with DLD-1; 4.54 µM in the assay on DMS-273; 84.1 µM in the assay with HOP-18; 35.9 µM in the assay on KM-20L2; 46.2 µM in the assay on LXFL 529; 47.2 µM with RXF 631. This substance also had a GI50 in the assay with SNB-78 of 48.8 µM.

“[Bis(aminomethyl)diethylsilane]tetrachloroplatinum(IV), CHEMBL2146203”: the GI50 in the assay with DLD-1 came out at 8.65 µM; with HOP-18, 13 µM; in the assay with KM-20L2, 1.45 µM; in the assay with LXFL 529, 4.34 µM; with RXF 631, 4.21 µM; in the assay with XF498 it was 2.77 µM.

Turning to CISPLATIN, CHEMBL11359, the GI50 with DLD-1 amounted to 6.03 µM; in the assay with HOP-18, 7.71 µM; in the assay with KM-20L2, 7.48 µM; with LXFL 529, 4.83 µM; in the assay on SNB-78, 1.49 µM.

Consider “[Bis(aminomethyl)pentamethylenesilane]dichloropaltinum(II), CHEMBL2146202”, for which the GI50 turned out to be 31.1 µM in the assay with DLD-1; 37.7 µM in the assay with HOP-18; 12.2 µM in the assay with KM-20L2; 12.9 µM with LXFL 529; 18.4 µM in the assay with RXF 631; 11.5 µM in the assay on XF498.

In the case of “[Bis(aminomethyl)ethylmethylsilane]tetrachloroplatinum(IV), CHEMBL2146192”, the GI50 came to 0.587 µM in the assay on DMS-273; 6.22 µM with LXFL 529; 14.3 µM in the assay on RXF 631; 3.35 µM with SNB-78; 4.22 µM in the assay on XF498.

Take “[Bis(aminomethyl)tetramethylenesilane]dichloropaltinum(II), CHEMBL2146205”: the GI50 with DLD-1 stood at 39.1 µM; with DMS-273 it was 14.6 µM; in the assay with HOP-18, 43.5 µM; in the assay on KM-20L2, 24.4 µM; in the assay with LXFL 529 it was 27.4 µM; with RXF 631, 49.3 µM. Also, the GI50 in the assay on XF498 was 28 µM.

As to “[Bis(aminomethyl)dimethylsilane]tetrachloroplatinum(IV), CHEMBL2146190”, the GI50 amounted to 12.8 µM with DLD-1; 1.02 µM in the assay on DMS-273; 3.58 µM in the assay on KM-20L2; 14.2 µM in the assay on LXFL 529; 34.9 µM in the assay with RXF 631; 3.22 µM in the assay on SNB-78. Moreover, the GI50 in the assay on XF498 amounted to 2.9 µM.
